Screening results as filed in PubChem BioAssay.
The list is not random: actives were taken first. Their share in the collection is about 4.1%.
ssDAF-12 act = S. stercoralis DAF-12 activation, primary screen | HEK293 ssDAF-12/GRIP1 lit1-tk-luc reporter, luminescence; % of 3 µM dafachronic acid response | activation, % at 6.8 µM | 370,000 tested, 1% active;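 active = activation above the mean over all tested compounds plus 3 SD, cut at about 0.9% in these data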
DAX1 inh-1 = DAX1 (NR0B1) inhibition, primary screen. AID 652010. inhibition, % at 6.8 µM. HEK293T StAR-luciferase reporter, SF-1/DAX-1 repression relief. 370,000 tested, 1.1% active;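 active = inhibition above the mean over all tested compounds plus 3 SD, cut at about 3.6% in these data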;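 also: higher inhibition means more luminescence from relief of DAX-1 repression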
hcDAF-12 act = H. contortus DAF-12 activation, primary screen. HEK293 hcDAF-12 lit1-tk-luc reporter, luminescence; 0% DMSO, 100% Δ7-dafachronic acid. activation, % at 6.8 µM. 370,000 tested, 1.4% active. AID 652067;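 active = activation above the mean of all tested compounds plus 3 SD, cut at about 5.5% in these data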
DAX1 inh-2 = inhibitors of human orphan nuclear receptor DAX1 (NR0B1) | P51843 | HEK293 Gal4-DAX1 luciferase reporter, luminescence | inhibition, % at 6.75 µM | 340,000 tested, 0.99% active;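 active = inhibition above the mean over all tested compounds plus 3 SD, cut at about 4.2% in these data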;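 also: inhibition shows as a rise in luminescence from relieved DAX1 repression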
hgDAF-12 ag = agonists of H. glycines DAF-12 nuclear receptor | HEK293 GAL4-hgDAF12 UAS-luciferase reporter, agonist luminescence; normalized to butyrate control | activation, % at 6.8 µM | 370,000 tested, 1.8% active | AID 687014;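 active = activation above a cutoff set at the mean of all screened compounds plus 3 SD, cut at about 10% in these data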
hgDAF12 conf = confirmation of H. glycines DAF-12 agonists | shares compounds with hgDAF-12 ag | HEK293 GAL4-hgDAF12 luciferase reporter, agonist mode; percent of butyrate response | activation, % at 6.8 µM | 3,300 tested, 80% active;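 active = mean activation over triplicate wells above the hit cutoff derived from the earlier primary screen, cut at about 11% in these data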
LXRb DAF12 ctr = counter-screen for DAF-12 agonists: agonists of human LXR-beta; shares compounds with hgDAF-12 ag; HEK293 Gal4-LXR luciferase reporter, 24 h; activation, % at 6.8 µM; 3,300 tested, under 10 active;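 active = mean activation of the triplicate above a set limit carried over from the primary screen, none filed active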
Target sequence (P55055 whole entry, looked up, the tested form may be a part): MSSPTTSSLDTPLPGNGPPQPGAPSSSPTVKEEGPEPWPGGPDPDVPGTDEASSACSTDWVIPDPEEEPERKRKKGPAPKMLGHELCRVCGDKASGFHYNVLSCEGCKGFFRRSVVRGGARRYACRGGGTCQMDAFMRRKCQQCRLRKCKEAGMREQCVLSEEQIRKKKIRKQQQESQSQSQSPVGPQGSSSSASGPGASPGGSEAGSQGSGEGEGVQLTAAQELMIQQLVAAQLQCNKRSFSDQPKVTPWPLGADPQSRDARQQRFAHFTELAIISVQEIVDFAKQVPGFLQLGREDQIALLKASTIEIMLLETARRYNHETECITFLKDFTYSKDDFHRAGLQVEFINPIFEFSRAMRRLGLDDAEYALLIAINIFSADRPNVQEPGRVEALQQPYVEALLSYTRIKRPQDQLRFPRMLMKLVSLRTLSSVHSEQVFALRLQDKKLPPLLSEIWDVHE
Numbers stand for hits; - = inactive; . = no result given.

SMILES | ssDAF-12 act | DAX1 inh-1 | hcDAF-12 act | DAX1 inh-2 | hgDAF-12 ag | hgDAF12 conf | LXRb DAF12 ctr
Cc1ccc(C(=O)CSc2ccccn2)cc1 | - | - | - | - | 15 | 14 | -
Cc1ccccc1C(=O)NCC(=O)c1ccccc1 | - | - | - | . | 13.3 | 11.0 | -
COC(=O)[C@]12C[C@H](CC(=O)NCCCCc3ccccc3)C(=O)N(Cc3ccc4c(c3)OCO4)C1=C[C@H](COCc1ccccc1)O[C@@H]2C | - | - | - | . | - | . | .
Cc1cc(S(=O)(=O)Nc2ccc(C(=O)NCC3(N(C)C)CCCCC3)cc2)ccc1F | - | - | - | - | - | . | .
C=CCNc1nc(NCc2ccc(N(C)C)cc2)c2sc(-c3ccccc3)cc2n1 | - | 4.5 | - | . | 15 | - | -
O=C(NC(=S)Nc1ccc2c(c1)OCCO2)c1cccc(Br)c1 | - | - | - | - | 14 | 19 | -
CCc1ccc(/C=N/Nc2nn[nH]n2)cc1 | - | - | - | - | - | . | .
COc1ccc(C=NNC(=O)c2cc(C)oc2C)cc1O | - | - | - | - | 13.4 | 13.9 | -
Cc1ccc(NC(=O)CCS(=O)(=O)c2ccccc2)c(C)c1 | - | - | - | . | - | . | .
Cn1c(-c2ccccc2)c(/C=N/NC(=O)c2cccnc2)c2ccccc21 | - | - | - | - | - | . | .
O=c1cc(CN2CCN(c3cccc(C(F)(F)F)c3)CC2)nc2sccn12 | - | - | - | . | - | . | .
O=C(Cc1cc(=O)[nH][nH]1)N/N=C/c1ccccc1C(F)(F)F | - | - | - | . | - | . | .
COc1ccccc1N1CCN(C2=Nc3cccc4cccc2c34)CC1 | - | 4.0 | - | - | 13 | - | -
COc1cccc(NC(=O)Nc2nc3ncccn3c2-c2ccc(C)cc2)c1 | - | - | - | . | 14 | - | -
CCCCN(C)C(=O)c1ccc2c(c1)NC(=O)C(C)(C)O2 | - | - | - | . | - | . | .
O=C(NC1CCN(Cc2ccccc2)CC1)c1ccccc1 | - | - | - | - | - | . | .
Cc1cc(C)n2nc(C(=O)Nc3ccc4c(c3)OCO4)cc2n1 | - | 4.2 | - | - | 15 | 15 | -
O=[N+]([O-])c1cccc(-c2ccc(C(=S)N3CCOCC3)o2)c1 | - | - | - | - | 18 | 16 | -
N/C(=N\N=C\c1ccc(O)c(O)c1)c1nonc1N | - | - | - | - | 15.3 | - | -
CCN(CC)CC(O)CNc1ccnc2c(Cl)ccc(Cl)c12 (stereo not given) | - | - | - | - | 13 | - | -
Cc1ccc(C(C(=O)NC(C)(C)C)N(Cc2ccco2)C(=O)Cn2nnc(-c3cccs3)n2)cc1 (stereo not given) | - | - | - | - | - | . | .
c1ccc(OCc2nc(-c3cccs3)no2)cc1 | - | - | - | - | 16 | 13 | -
Cc1nnc(SCC(=O)NC(C)(C)C)n1NCc1c(F)cccc1Cl | - | - | - | - | - | . | .
Cc1nn(-c2ccc(F)cc2)c(Cl)c1/C=N/NC(=O)c1cccs1 | - | - | - | - | 15 | - | -
Cc1ccc2nc(NC(=O)C3CC3C)sc2c1 (stereo not given) | - | - | - | - | 14 | 12 | -
SMILES | ssDAF-12 act | DAX1 inh-1 | hcDAF-12 act | DAX1 inh-2 | hgDAF-12 ag | hgDAF12 conf | LXRb DAF12 ctr
COc1ccc(-n2c(C)cc(-c3cn4cccc(C)c4n3)c2C)cc1 | - | - | - | - | - | . | .
CCCc1ccc(-c2cc(NC(=O)Cc3c(C)[nH]c4ccccc34)ccc2N(C)c2cccnc2)cc1 | - | - | - | . | - | . | .
COc1ccc(Nc2nc(N)c3ccccc3n2)c(OC)c1 | - | - | - | 4.8 | 13.3 | 15.3 | -
Cc1ccc(-c2cc(-c3nnc(SCC(=O)Nc4nccs4)n3N)[nH]n2)cc1 | - | - | - | . | 13 | 10 | -
COc1cccc(C(=O)/C=C/Nc2cccc(O)c2)c1 | . | . | . | - | . | . | .
CC(c1ccc(NC(=O)OC(C)(C)C)cc1)c1cn(C)c2ccccc12 (stereo not given) | - | - | 5.7 | . | 14 | - | -
CC(C)C[C@H]1COc2cc(Br)ccc2S(=O)(=O)N1Cc1cn(CCC2OCCCO2)nn1 | - | - | - | . | - | . | .
Cc1ccc(C(=O)Nc2ccc([N+](=O)[O-])cn2)o1 | - | - | - | - | 13.8 | - | -
Cc1cccc(C)c1-n1nnnc1C1c2ccccc2OCC(=O)N1Cc1ccc(F)cc1 (stereo not given) | - | - | - | . | - | . | .
COC(=O)c1cc(C(=O)OCC(=O)Nc2ccc(N3CCOCC3)cc2)cc([N+](=O)[O-])c1 | - | - | - | - | - | . | .
O=C(NCCSc1ccccc1)c1ccccc1F | - | - | 5.8 | - | 13 | 13 | -
O=C(NCCc1ccc(Cl)cc1)c1ccc2nc[nH]c2c1 | - | - | - | - | - | . | .
O=S1(=O)c2ccc(Br)cc2OC[C@@H](Cc2ccccc2)N1Cc1cn(Cc2ccc(Cl)cc2)nn1 | - | - | - | . | - | . | .
COC(=O)C[C@H]1CC[C@@H]2[C@@H](COc3ccc(NC(=O)c4ccccc4)cc3C(=O)N2C)O1 | - | - | - | . | - | . | .
COc1ccc(NC(=S)Nc2ncccc2C)cc1OC | - | - | - | - | 21 | - | -
COC(=O)N1N=C(c2ccc(Br)cc2)CC1(O)C(F)(F)F (stereo not given) | 1.6 | - | - | - | 14 | 11 | -
Fc1ccccc1Cn1nnc(-c2ccc3c(c2)OCO3)n1 | 1.3 | 3.7 | - | - | 14 | 19 | -
CS(=O)(=O)c1ccc2nc(NC(=O)c3cccs3)sc2c1 | - | 4.0 | 6.3 | - | 15 | 16 | -
Nc1c(-c2ccc(Cl)cc2)cnc2c(-c3ccccc3)cnn12 | - | - | - | 7.8 | 14 | 12 | -
COc1ccc(Sc2cccc3c2S(=O)(=O)N(C2CC2)C[C@@H](COCc2ccccc2)O3)cc1OC | - | - | - | . | - | . | .
CCOc1ncccc1C(=O)NCc1ccccc1F | - | - | - | - | - | . | .
O=C(NCC1CC1)c1ccc2c3n(nc2c1)-c1ccccc1CO3 | - | - | - | - | 14.1 | 17.2 | -
O=C(OCCOc1ccccc1)c1n[nH]c2ccccc12 | - | - | - | - | 15 | 13 | -
O=C(CN1CCN(Cc2ccccc2Cl)CC1)N/N=C\c1ccccc1F | - | - | - | . | - | . | .
COc1ccccc1NC(=O)c1csc2c1CCCC2 | - | - | - | - | - | . | .
SMILES | ssDAF-12 act | DAX1 inh-1 | hcDAF-12 act | DAX1 inh-2 | hgDAF-12 ag | hgDAF12 conf | LXRb DAF12 ctr
Cc1cccc(NC(=S)NNC(=O)c2ccc3c(c2)OCO3)c1 | - | 3.9 | - | - | 18 | 13 | -
CCCCc1cc(=O)oc2cc(C)cc(OCC(=O)N3CCC(C(N)=O)CC3)c12 | - | - | - | - | - | . | .
CCOC(=O)CSc1nc(-c2ccncc2)ccc1C#N | 0.9 | - | - | - | 16.5 | 16.3 | -
CCc1ccc(C(=O)Nc2cc3c(cc2Cl)OCCCO3)cc1 | - | - | - | - | 14 | 14 | -
CCCSc1nsc(NC(=O)CC)n1 | - | - | - | - | 17 | 11 | -
COc1ccc(OC)c(C=C2CCc3ccccc3C2=O)c1 | - | - | - | . | 14 | - | -
